The campaign covered roughly 5,500 compounds. About 2,000 (36%) were called active. Not shown: some 18% with an inconclusive outcome. This is one part of the list. Values without a mark were called inactive. No stated cut-off is given here; in the data, active means normalized growth mostly below about 0.91 (no sharp cut-off); inconclusive means no clear call, values can overlap the other calls; inactive means mostly above about 0.92.
Test: chemical genetic growth profiling, strain panel (AID 1159580);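 further: tested at 20 µM; growth read once vehicle control cultures reached saturation at 30 °C; 1 = growth at the plate median or of vehicle wells; lower values mean less growth of the strain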
Settings: growth OD
[1] = S. cerevisiae deletion strains, locus YBR229C, strain ROT2, active compounds read low
[2] = S. cerevisiae deletion strains, locus YDL101C, strain DUN1, active compounds read low
[3] = S. cerevisiae deletion strains, locus YDL134C, strain PPH21, active compounds read low
[4] = S. cerevisiae deletion strains, locus YDR150W, strain NUM1, active compounds read low
[5] = S. cerevisiae deletion strains, locus YEL061C, strain CIN8, active compounds read low
[6] = S. cerevisiae deletion strains, locus YGR078C, strain PAC10, active compounds read low
[7] = S. cerevisiae deletion strains, locus YHR030C, strain SLT2, active compounds read low
[8] = S. cerevisiae deletion strains, locus YJR043C, strain POL32, active compounds read low
[9] = S. cerevisiae deletion strains, locus YJR075W, strain HOC1, active compounds read low
[10] = S. cerevisiae deletion strains, locus YKL190W, strain CNB1, active compounds read low
[11] = S. cerevisiae deletion strains, locus YLR039C, strain RIC1, active compounds read low
[12] = S. cerevisiae deletion strains, locus YLR262C, strain YPT6, active compounds read low
[13] = S. cerevisiae deletion strains, locus YMR307W, strain GAS1, active compounds read low
[14] = S. cerevisiae deletion strains, locus YNL153C, strain GIM3, active compounds read low
[15] = S. cerevisiae deletion strains, locus YNL322C, strain KRE1, active compounds read low
[16] = S. cerevisiae deletion strains, locus YPL055C, strain LGE1, active compounds read low
[17] = S. cerevisiae deletion strains, locus YPL241C, strain CIN2, active compounds read low
[18] = S. cerevisiae strains, strain wild type, active compounds read low

`CNC(=S)NN=C(N)c1ccccn1` showed a normalized growth (S. cerevisiae deletion strains, locus YAL013W, strain DEP1, active compounds read low) of 1.02, a normalized growth [1] of 1.02 and a normalized growth [2] of 0.972. The normalized growth [3] was 0.963, the normalized growth [4] was 1.04 and the normalized growth [5] was 0.93. It also gave a normalized growth [6] of 1.01, a normalized growth [7] of 0.786 and a normalized growth (S. cerevisiae deletion strains, locus YHR087W, strain rtc3, active compounds read low) of 1.05. It also gave a normalized growth (S. cerevisiae deletion strains, locus YJL187C, strain SWE1, active compounds read low) of 1.01, a normalized growth [8] of 1.01 and a normalized growth [9] of 1.01. The normalized growth [10] was 0.521 (active), the normalized growth [11] was 0.519 (active) and the normalized growth (S. cerevisiae deletion strains, locus YLR058C, strain SHM2 (second series), active compounds read low) was 1.01. The normalized growth (S. cerevisiae deletion strains, locus YLR085C, strain ARP6, active compounds read low) was 0.484 (active), the normalized growth [12] was 0.698 (active) and the normalized growth (S. cerevisiae deletion strains, locus YML094W, strain GIM5, active compounds read low) was 0.831 (active). For the same molecule, the normalized growth (S. cerevisiae deletion strains, locus YMR219W, strain ESC1, active compounds read low) was 1.01, the normalized growth (S. cerevisiae deletion strains, locus YMR263W, strain SAP30, active compounds read low) was 1.01 and the normalized growth [13] was 0.525 (active). For the same molecule, the normalized growth [14] was 0.989, the normalized growth (S. cerevisiae deletion strains, locus YNL298W, strain CLA4 (second series), active compounds read low) was 0.75 (active) and the normalized growth [15] was 1.04. For the same molecule, the normalized growth (S. cerevisiae deletion strains, locus YNR030W, strain Alg12, active compounds read low) was 0.669 (active), the normalized growth (S. cerevisiae deletion strains, locus YOL006C, strain TOP1, active compounds read low) was 0.167 (active) and the normalized growth [16] was 1.03. For the same molecule, the normalized growth [17] was 0.682 (active), the normalized growth (S. cerevisiae deletion strains, locus YPR135W, strain CTF4, active compounds read low) was 0.7 and the normalized growth [18] was 0.64 (active).

Molecule `O=C1C[C@@H](c2ccccc2)Oc2cc(O)cc(O)c21` has a normalized growth (S. cerevisiae deletion strains, locus YBR021W, strain FUR4, active compounds read low) of 0.958, a normalized growth [1] of 0.927 and a normalized growth (S. cerevisiae deletion strains, locus YCL029C, strain bik1, active compounds read low) of 0.939. It also gave a normalized growth (S. cerevisiae deletion strains, locus YDL035C, strain GPR1, active compounds read low) of 0.884, a normalized growth (S. cerevisiae deletion strains, locus YDL074C, strain BRE1, active compounds read low) of 0.858 and a normalized growth [2] of 0.899. For the same molecule, the normalized growth [3] was 0.903, the normalized growth (S. cerevisiae deletion strains, locus YDL185W, strain tfp1, active compounds read low) was 0.932 and the normalized growth (S. cerevisiae deletion strains, locus YDL192W, strain arf1, active compounds read low) was 0.871 (active). It also gave a normalized growth (S. cerevisiae deletion strains, locus YDR101C, strain arx1, active compounds read low) of 0.943, a normalized growth [4] of 0.949 and a normalized growth (S. cerevisiae deletion strains, locus YDR162C, strain NBP2, active compounds read low) of 0.859. The normalized growth (S. cerevisiae deletion strains, locus YDR318W, strain mcm21, active compounds read low) was 0.875 (active), the normalized growth (S. cerevisiae deletion strains, locus YDR388W, active compounds read low) was 0.95 and the normalized growth (S. cerevisiae deletion strains, locus YDR502C, strain sam2, active compounds read low) was 0.892 (active). It also gave a normalized growth [5] of 0.957, a normalized growth (S. cerevisiae deletion strains, locus YER110C, active compounds read low) of 0.924 and a normalized growth (S. cerevisiae deletion strains, locus YER155C, strain BEM2, active compounds read low) of 0.955. It also gave a normalized growth (S. cerevisiae deletion strains, locus YER167W, strain BCK2, active compounds read low) of 0.947, a normalized growth (S. cerevisiae deletion strains, locus YGL078C, strain dbp3, active compounds read low) of 0.947 and a normalized growth (S. cerevisiae deletion strains, locus YGL086W, strain mad1, active compounds read low) of 1. The normalized growth (S. cerevisiae deletion strains, locus YGL248W, strain PDE1, active compounds read low) was 0.884 (active), the normalized growth [6] was 0.86 and the normalized growth (S. cerevisiae deletion strains, locus YGR135W, strain pre9, active compounds read low) was 0.843 (active). The normalized growth (S. cerevisiae deletion strains, locus YGR252W, strain gcn5, active compounds read low) was 0.595 (active), the normalized growth [7] was 0.97 and the normalized growth (S. cerevisiae deletion strains, locus YHR079C, strain IRE1 (second series), active compounds read low) was 0.952. It also gave a normalized growth (S. cerevisiae deletion strains, locus YHR094C, strain hxt1, active compounds read low) of 0.934, a normalized growth (S. cerevisiae deletion strains, locus YHR129C, strain ARP1, active compounds read low) of 0.942 and a normalized growth (S. cerevisiae deletion strains, locus YHR200W, strain rpn10, active compounds read low) of 0.942. It also gave a normalized growth (S. cerevisiae deletion strains, locus YIL066C, strain RNR3, active compounds read low) of 0.887, a normalized growth (S. cerevisiae deletion strains, locus YIL073C, strain SPO22, active compounds read low) of 0.91 and a normalized growth (S. cerevisiae deletion strains, locus YIL125W, strain kgd1, active compounds read low) of 0.957. For the same molecule, the normalized growth (S. cerevisiae deletion strains, locus YIR030C, strain dcg1, active compounds read low) was 0.942, the normalized growth (S. cerevisiae deletion strains, locus YJL095W, strain BCK1, active compounds read low) was 0.816 and the normalized growth (S. cerevisiae deletion strains, locus YJL134W, strain LCB3, active compounds read low) was 0.963. It also gave a normalized growth (S. cerevisiae deletion strains, locus YJL168C, strain set2, active compounds read low) of 0.961, a normalized growth (S. cerevisiae deletion strains, locus YJL187C, strain SWE1 (second series), active compounds read low) of 0.893 and a normalized growth [8] of 0.906. The normalized growth [9] was 0.919, the normalized growth (S. cerevisiae deletion strains, locus YKL009W, strain mrt4, active compounds read low) was 0.847 (active) and the normalized growth (S. cerevisiae deletion strains, locus YKL068W, active compounds read low) was 0.949. The normalized growth (S. cerevisiae deletion strains, locus YKL085W, strain MDH1 (second series), active compounds read low) was 0.929, the normalized growth (S. cerevisiae deletion strains, locus YKL085W, strain MDH1, active compounds read low) was 0.929 and the normalized growth [10] was 0.955. The normalized growth (S. cerevisiae deletion strains, locus YKR001C, strain vps1, active compounds read low) was 0.878 (active), the normalized growth [11] was 0.711 and the normalized growth (S. cerevisiae deletion strains, locus YLR058C, strain SHM2, active compounds read low) was 0.887 (active). The normalized growth (S. cerevisiae deletion strains, locus YLR102C, strain apc9, active compounds read low) was 0.957, the normalized growth [12] was 0.656 and the normalized growth (S. cerevisiae deletion strains, locus YLR268W, strain sec22, active compounds read low) was 0.943. For the same molecule, the normalized growth (S. cerevisiae deletion strains, locus YLR330W, strain CHS5, active compounds read low) was 0.946, the normalized growth (S. cerevisiae deletion strains, locus YLR342W, strain FKS1 (second series), active compounds read low) was 0.79 (active) and the normalized growth (S. cerevisiae deletion strains, locus YLR371W, strain rom2, active compounds read low) was 0.968. The normalized growth (S. cerevisiae deletion strains, locus YLR418C, strain cdc73, active compounds read low) was 0.711 (active), the normalized growth (S. cerevisiae deletion strains, locus YML016C, strain PPZ1, active compounds read low) was 0.96 and the normalized growth (S. cerevisiae deletion strains, locus YML032C, strain rad52, active compounds read low) was 0.864 (active). The normalized growth (S. cerevisiae deletion strains, locus YML124C, strain tub3, active compounds read low) was 0.947, the normalized growth (S. cerevisiae deletion strains, locus YMR078C, strain ctf18, active compounds read low) was 0.929 and the normalized growth (S. cerevisiae deletion strains, locus YMR223W, strain ubp8, active compounds read low) was 0.862 (active). It also gave a normalized growth [13] of 0.742, a normalized growth (S. cerevisiae deletion strains, locus YNL067W, strain RPL9B, active compounds read low) of 0.884 and a normalized growth (S. cerevisiae deletion strains, locus YNL128W, strain TEP1, active compounds read low) of 0.936. For the same molecule, the normalized growth [14] was 0.895, the normalized growth (S. cerevisiae deletion strains, locus YNL233W, strain BNI4, active compounds read low) was 0.886 and the normalized growth (S. cerevisiae deletion strains, locus YNL250W, strain rad50, active compounds read low) was 0.954. For the same molecule, the normalized growth (S. cerevisiae deletion strains, locus YNL271C, strain bni1, active compounds read low) was 0.93, the normalized growth (S. cerevisiae deletion strains, locus YNL298W, strain CLA4, active compounds read low) was 0.877 (active) and the normalized growth (S. cerevisiae deletion strains, locus YNL307C, strain MCK1, active compounds read low) was 0.901 (active). For the same molecule, the normalized growth [15] was 0.938, the normalized growth (S. cerevisiae deletion strains, locus YNR052C, strain pop2, active compounds read low) was 0.943 and the normalized growth (S. cerevisiae deletion strains, locus YOL012C, strain htz1) was 0.987. The normalized growth (S. cerevisiae deletion strains, locus YOL147C, strain pex11, active compounds read low) was 0.933, the normalized growth (S. cerevisiae deletion strains, locus YOR061W, strain CKA2, active compounds read low) was 0.934 and the normalized growth (S. cerevisiae deletion strains, locus YOR069W, strain VPS5, active compounds read low) was 0.943. The normalized growth (S. cerevisiae deletion strains, locus YOR136W, strain idh2, active compounds read low) was 0.968, the normalized growth (S. cerevisiae deletion strains, locus YOR144C, strain elg1, active compounds read low) was 0.945 and the normalized growth (S. cerevisiae deletion strains, locus YOR184W, strain ser1, active compounds read low) was 0.757 (active). The normalized growth (S. cerevisiae deletion strains, locus YOR316C, strain cot1, active compounds read low) was 0.943, the normalized growth [16] was 0.844 and the normalized growth [17] was 0.955. It also gave a normalized growth (S. cerevisiae deletion strains, locus YPR119W, strain clb2, active compounds read low) of 0.949, a normalized growth (S. cerevisiae deletion strains, locus YPR141C, strain kar3, active compounds read low) of 0.955 and a normalized growth (S. cerevisiae deletion strains, locus YPR163C, strain tif3, active compounds read low) of 0.927. The normalized growth (S. cerevisiae deletion strains, locus YPR167C, strain met16, active compounds read low) was 0.909 (active), the normalized growth (S. cerevisiae deletion strains, strain wtn01, active compounds read low) was 0.99 and the normalized growth [18] was 0.927.

Source: PubChem BioAssay AID1159580 (chemical genetic matrix, 2015)
